From PubChem BioAssay
A selection: hits, their analogues and other compounds. The true share with any hit is near 5.7%.
Myeloid diff MLP = compounds promoting myeloid differentiation. ER-HoxA9 myeloid progenitors, lysozyme-GFP differentiation, flow cytometry. calls only at 10 µM. 360,000 tested, 1% active. AID 624256;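 active = normalized GFP-positive differentiation at or above the plate's own cutoff, the solvent-only control mean plus 3 SD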;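 note: cells exposed to compound for four days before flow analysis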
NR3A LBD binder = NR3A (human) ligand-binding domain modulation; NR3A LBD differential scanning fluorimetry, Tm shift; 0% = protein alone, 100% = glycine-bound protein; Tm shift relative to glycine control, % at 25 µM; 340,000 tested, 2.5% active;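 active = melting temperature shift of at least 10% of the positive control shift, at one fixed dose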
FAS TE block = FAS thioesterase (human) inhibition; P49327; recombinant FAS-TE, OMFH fluorogenic substrate, fluorescence endpoint; inhibition, % at 15 µM; 360,000 tested, 0.67% active; AID 602261;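 active = compounds whose normalised, plate-corrected inhibition of enzyme fluorescence in the single-dose primary screen is 50% or more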
rCAG binder = binds r(CAG) RNA repeats | r(CAG) RNA repeat, TO-PRO-1 dye displacement fluorescence | inhibition, % at 3 µM | 370,000 tested, 1.3% active | AID 651821;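 active = inhibition above the plate cutoff, the mean of all test compounds on that plate plus 3 SD, cut at about 35% in these data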;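 note: higher means more dye released from RNA so lower well fluorescence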
MPTP block = blocks calcium-induced mitochondrial swelling. isolated mouse mitochondria, Ca2+ swelling absorbance, 30 min. inhibition, % at 10 µM. 360,000 tested, 1.4% active. AID 602449;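 active = inhibition of 50% or more, scaled per plate between neutral and stimulator controls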
Myeloid diff = compounds promoting myeloid differentiation; ER-HoxA9 myeloid progenitors, GFP/Mac1 double-positive flow; calls only; shares compounds with Myeloid diff MLP; 2,300 tested, 2% active; AID 651706;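 active = share of green or green-and-red cells above 9 and 9% in run 1 or 4 and 3% in run 2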
GFP autofluor = counter-screen for myeloid differentiation promoters: compound fluorescence. shares compounds with Myeloid diff MLP. AID 651707. fluorescence response, % (test concentration not listed). ER-HoxA9 myeloid progenitors, no estrogen, GFP autofluorescence flow cytometry; vehicle wells 0%, positive control 100%. 2,300 tested, 7.4% active;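 active = over 5% cells positive for green fluorescent reporter, or over 2% positive for both it and APC stain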
A number is an active result; 0 = inactive; - = not tested or not shown; + = active, no number.

SMILES	Myeloid diff MLP	NR3A LBD binder	FAS TE block	rCAG binder	MPTP block	Myeloid diff	GFP autofluor
CNC(=O)Cn1c(C)cc(=O)c2cccc(C)c21	0	0	0	0	0	-	-
COCc1c(C)cc(C)c(/C=N/O)c1C	0	0	0	0	0	0	0
Cc1ccc(N2CC(C(=O)Nc3cccnc3)CC2=O)cc1Cl (centres undefined)	0	0	0	0	0	-	-
COc1ccccc1NC(=O)c1ccccc1Nc1ccccc1	0	0	0	0	0	-	-
Cc1c(N/N=C(\C#N)C(=O)c2ccccc2)c(=O)n(-c2ccccc2)n1C	0	0	0	0	0	0	6.9
CCOc1ccc(OCc2ccc(C(=O)NN)o2)cc1	+	0	0	0	0	0	0
CN1CCN(C(=O)c2cc3c(C(F)(F)F)nn(C)c3s2)CC1	0	0	0	0	0	-	-
O=C(NC(=S)Nc1ccccc1O)c1cncc(Br)c1	0	0	0	0	0	0	10
Cc1[nH]c2ccccc2c1-c1nc2ccccc2[nH]1	+	0	0	0	0	0	0
CCOCCn1c(CN(Cc2ccccc2)Cc2ccccc2)nc2c1c(=O)[nH]c(=O)n2C	+	0	0	0	0	0	0
Cc1ccc(Cl)cc1NC(=O)CCN1C(=O)C2C3CCC(C3)C2C1=O (centres undefined)	0	0	0	0	0	-	-
Cc1ccc(CC(CC(=O)O)C(=O)NC2CCCCC2)cc1 (centres undefined)	+	0	0	0	0	0	0
COc1ccc(Br)cc1S(=O)(=O)N(CC(=O)N1CCN(C)CC1)c1ccccc1	0	0	0	0	0	-	-
CCN1/C(=C/C=C/C=C/C=C/c2sc3ccccc3[n+]2CC)Sc2ccccc21	0	0	0	0	0	0	43
COC(=O)[C@]12C[C@H](CC(=O)NCc3cccc4ccccc34)C(=O)N(Cc3ccc(Cl)cc3Cl)C1=C[C@H](C(C)C)O[C@@H]2C1CC1	-	-	-	0	-	-	-
COc1cc(C(=O)OCC(=O)NCC2CCCCC2)ccc1OCC(C)C	0	0	0	0	0	-	-
Cn1cnc(S(=O)(=O)N2CCCCC2c2cc(C(=O)NCc3ccc(F)cc3)no2)c1 (centres undefined)	0	-	0	0	0	-	-
CC1(C)CC(NC(=O)c2sc3cc(Cl)ccc3c2Cl)CC(C)(C)N1	0	0	0	0	0	0	0
COc1cc(-c2cnc3c(NC=O)cc(-c4ccc(S(C)(=O)=O)cc4)cn23)cc(OC)c1OC	+	-	0	0	0	0	0
Cc1nnc(-c2ccc(N3CCOCC3)c([N+](=O)[O-])c2)o1	0	0	0	-	0	-	-
COc1ccccc1CN(C(=O)Cc1cccs1)C(C(=O)NC1CCCC1)c1ccncc1 (centres undefined)	0	0	0	0	0	0	0
Cc1c(C(=O)N2CCC(C)CC2)oc2ccc3c(c12)C(O)CC1(CCCCC1)O3 (centres undefined)	+	0	0	0	0	0	0
CCn1cc(C(=O)NN)c(=O)c2cc(F)c(NC3CCCCC3)cc21	0	0	0	0	0	0	0
CCN(CC)c1ccc(C=NNc2ccc([N+](=O)[O-])cn2)cc1	+	0	0	0	0	0	13
CC[N+]1(CC)CC2=Cc3c(ccc4ccccc34)CC2C1 (centres undefined)	+	0	0	0	0	0	0
SMILES	Myeloid diff MLP	NR3A LBD binder	FAS TE block	rCAG binder	MPTP block	Myeloid diff	GFP autofluor
Cc1cc(Cl)cc(Br)c1OCCCCn1cncn1	+	0	0	0	0	0	0
Cn1ncc(Br)c1C(=O)NC12CC3CC(CC(C3)C1)C2	0	0	0	0	0	-	-
COc1cc(/C=N/Nc2ccccc2)ccc1OC(=O)c1cccs1	-	0	-	0	-	-	-
COc1ccc(/C=C/C(O)=C2/C(=O)N(C)C3(C)CC2c2ccccc2O3)cc1 (centres undefined)	+	0	0	0	0	+	0
Cc1ccc(C(=O)Oc2ccc(/C=C3\C(=N)N4N=C(N5CCOCC5)SC4=NC3=O)cc2)cc1	0	0	0	0	0	-	-
COC(=O)C1=C(C)N(Cc2ccc(Br)cc2)C(=S)NC1c1cccc(F)c1 (centres undefined)	-	-	-	0	-	-	-
COc1cccc(CC(=O)O[C@@H]2CCC[C@@]3(C(=O)N(Cc4ccccc4)c4ccccc43)[C@H]2NC(=O)CCc2ccccc2)c1	-	-	-	0	-	-	-
CC1CCN(c2ccc3c(c2)S(=O)(=O)c2cccc(C(=O)NCc4ccc(F)cc4)c2C3=O)CC1	0	0	0	0	0	-	-
Cc1ccc(S(=O)(=O)N2CCN(C(=O)C3CCCO3)CC2)cc1 (centres undefined)	0	0	0	0	0	-	-
COc1ccc2nc(/N=C/c3c(C)[nH]n(-c4ccc(C)cc4)c3=O)sc2c1	0	0	0	0	0	-	-
Cc1cc(Cl)c(C)c(S(=O)(=O)N2CCN(C(=O)C3CCCO3)CC2)c1Cl (centres undefined)	+	0	0	0	0	0	0
Cn1c(=O)[nH]c(=O)c2c1nc(NCCc1ccccc1)n2CC(O)COc1ccccc1 (centres undefined)	0	0	0	0	0	-	-
COC(=O)[C@]1(C)N[C@H](CN(C)S(=O)(=O)c2ccc(C(F)(F)F)cc2)[C@@H]2C(=O)N(C)C(=O)[C@@H]21	0	0	0	0	0	-	-
Cc1cc(C)nc(/N=C(/NC(=O)Nc2cccc(Cl)c2)Nc2ccccc2)n1	0	0	0	0	0	0	0
COC(=O)[C@H](CCSC)NC(=O)N1CCN(c2cccc(C(F)(F)F)c2)CC1	0	0	0	0	0	0	0
COc1ccc(-n2c(C)cc(/C=C3\SC(=S)N(Cc4ccco4)C3=O)c2C)cc1	+	0	0	0	0	+	0
CN1CCN(S(=O)(=O)c2ccc(NC(=S)NC(=O)c3ccccc3)cc2)CC1	+	0	0	0	0	0	0
COc1ccc(OC)c2sc(NC(=O)c3ccc(Cl)s3)nc12	0	0	0	0	0	-	-
CCOc1ccc(-n2c(C)c3c(C)nnc(C)c3c2C)cc1	0	-	0	0	0	0	42
CCOC(=O)CNC1CC(=O)N(c2ccc(Br)cc2)C1=O (centres undefined)	0	0	0	0	0	-	-
Cc1ccc(S(=O)(=O)N2C[C@H]3C(=O)C[C@@H](c4ccccc4)N(S(=O)(=O)c4ccccc4[N+](=O)[O-])[C@H]3C[C@H]2c2ccccc2)cc1	+	-	0	0	0	0	0
c1ccc(Cn2nnc3c(N4CCCC4)ncnc32)cc1	+	0	0	0	0	0	0
COC(=O)c1ccc(COc2ccccc2/C=N/Nc2cccc(C(=O)O)c2)cc1	0	0	0	0	0	-	-
COc1ccc(-c2nn3c(-c4n[nH]c5c4CCC5)nnc3s2)cc1	-	-	-	0	-	-	-
O=C(Nc1cc(Br)ccc1O)c1cc(-c2cccs2)on1	+	0	0	0	0	0	0
SMILES	Myeloid diff MLP	NR3A LBD binder	FAS TE block	rCAG binder	MPTP block	Myeloid diff	GFP autofluor
C[C@H](CO)N1C[C@H](C)[C@@H](CN(C)S(C)(=O)=O)OCc2cnnn2CCCC1=O	0	-	0	0	0	-	-
C#CCOCCOCCOCCNc1nc(N2CCN(C(=O)[C@H]([C@@H](C)CC)n3cc([C@@H](N)CO)nn3)CC2)nc(N2CCN(C(=O)[C@H]([C@@H](C)CC)n3cc([C@@H](N)Cc4ccc(O)cc4)nn3)CC2)n1	0	0	0	-	0	-	-
CC(C)CNC(=S)N(CCO)Cc1cc2cc3c(cc2[nH]c1=O)OCO3	0	0	0	0	0	-	-
C#CCOCCOCCOCCNc1nc(N2CCN(C(=O)[C@H]([C@@H](C)CC)n3cc([C@@H](N)CO)nn3)CC2)nc(N2CCN(C(=O)[C@H](Cc3ccc(O)cc3)n3cc([C@@H](N)C(C)CC)nn3)CC2)n1 (some centres undefined)	0	0	0	-	0	0	0
COC(=O)[C@@H](Cc1ccccc1)NC(=O)[C@H]1O[C@@H](n2cnc3c(=O)[nH]c(N)nc32)[C@H](O)[C@@H]1O	-	-	-	0	-	-	-
CC(OC(=O)c1ccc(NC(=O)CC#N)cc1)C(=O)NC(c1ccccc1)c1ccccc1 (centres undefined)	0	0	0	0	0	0	0
O=C(O)CSc1c(-c2ccccc2)c2cc(Cl)ccc2[nH]c1=O	0	0	0	0	0	-	-
